According to publication PMC4336329 (PLoS ONE, 2015):
The campaign covered roughly 310,000 compounds. About 14,000 (4.5%) showed an effect of 50% or more. The effect is printed as a negative number. The list comes from a sample in which strong results are over-represented; it also holds similar structures and randomly drawn compounds.

What follows are compounds tested against human ether-à-go-go-related gene (hERG) potassium channel (human, UniProt Q12809) (assay: primary screen, population patch clamp on CHO cells stably expressing hERG; higher = less effect of the substance).
Chain of human ether-à-go-go-related gene (hERG) potassium channel (Q12809 whole entry, looked up): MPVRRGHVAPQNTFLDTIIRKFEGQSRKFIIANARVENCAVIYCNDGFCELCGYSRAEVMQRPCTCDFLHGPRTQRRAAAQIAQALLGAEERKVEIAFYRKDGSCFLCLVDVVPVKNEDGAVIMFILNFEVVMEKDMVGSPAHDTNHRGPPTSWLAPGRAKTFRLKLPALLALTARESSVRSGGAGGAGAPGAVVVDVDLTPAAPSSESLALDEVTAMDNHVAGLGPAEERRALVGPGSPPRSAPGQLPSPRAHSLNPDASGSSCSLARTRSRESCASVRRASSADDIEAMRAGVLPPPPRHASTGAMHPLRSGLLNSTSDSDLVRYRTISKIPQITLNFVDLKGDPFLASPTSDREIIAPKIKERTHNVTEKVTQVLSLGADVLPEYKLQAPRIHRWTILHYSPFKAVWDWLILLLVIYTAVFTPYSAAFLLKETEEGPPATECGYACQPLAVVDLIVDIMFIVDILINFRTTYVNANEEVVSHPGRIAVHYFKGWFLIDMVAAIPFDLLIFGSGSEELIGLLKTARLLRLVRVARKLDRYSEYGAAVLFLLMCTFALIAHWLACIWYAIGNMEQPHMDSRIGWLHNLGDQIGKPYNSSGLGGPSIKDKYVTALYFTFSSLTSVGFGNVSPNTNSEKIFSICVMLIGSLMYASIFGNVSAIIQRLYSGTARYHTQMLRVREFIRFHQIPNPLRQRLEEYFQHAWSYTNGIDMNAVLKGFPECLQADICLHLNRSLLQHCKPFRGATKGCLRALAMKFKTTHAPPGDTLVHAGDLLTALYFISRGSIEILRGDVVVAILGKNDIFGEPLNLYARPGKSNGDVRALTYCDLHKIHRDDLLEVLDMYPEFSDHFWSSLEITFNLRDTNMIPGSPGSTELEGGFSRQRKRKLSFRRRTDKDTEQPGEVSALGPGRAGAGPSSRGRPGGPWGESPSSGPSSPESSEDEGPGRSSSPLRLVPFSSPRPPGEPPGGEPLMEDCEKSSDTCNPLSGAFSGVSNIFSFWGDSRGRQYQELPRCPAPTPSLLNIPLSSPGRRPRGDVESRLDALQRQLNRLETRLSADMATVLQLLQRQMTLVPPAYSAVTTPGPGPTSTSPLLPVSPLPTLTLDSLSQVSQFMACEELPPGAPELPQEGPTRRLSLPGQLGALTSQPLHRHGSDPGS
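Further: peak tail current of the secondary pulse compared with the same well before compound.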

SMILES	hERG current change (%, negative = inhibition) at 10uM [%]
CC(C)C(NS(=O)(=O)c1ccc2c(c1)OCCO2)C(=O)NCCc1ccccn1 (stereo not shown)	6.06
O=C(NCCCn1ccnc1)c1ccc(Cl)c(Cl)c1	-17.3
CC(=O)N(C)c1ccc(NC(=O)N2CCOCC2)cc1	4.94
COCC(=O)NC1CCN(CC(=O)Nc2ccc(OC)cc2[N+](=O)[O-])CC1	-2.46
CC(=O)c1cccc(S(=O)(=O)N2CCC(c3nc4ccccc4[nH]3)CC2)c1	-56.6
Cc1ccc(NC(=O)C2CC2c2ccccc2)cc1 (stereo not shown)	2.96
Cc1cccc(N2CCN(S(=O)(=O)c3cccs3)CC2)c1C	-15.8
CCCN(C(=O)c1ccccc1Cc1ccccc1)C1CCS(=O)(=O)C1 (stereo not shown)	-0.454
COc1ccc(N2CCC(N3CCN(C)C(CCO)C3)CC2)cc1 (stereo not shown)	10.2
O=C(N/N=C/c1ccc(N2CCOCC2)cc1)c1ccc(NS(=O)(=O)c2cccs2)cc1	9.69
O=C(CSc1ccccc1)N1CCCC(N2CCN(c3ccc(F)cc3)CC2)C1 (stereo not shown)	-75.3
CCc1noc(C)c1C(=O)OC(C)C(=O)Nc1cc([N+](=O)[O-])ccc1OC (stereo not shown)	-53.1
COc1cccc2c1OCC(CN1CCN(Cc3ccccc3F)C(CCO)C1)=C2 (stereo not shown)	-19.3
CCCCNC(=O)CNC(=O)c1nn(-c2ccc(OC)c(Cl)c2)c(=O)c2ccccc12	9.5
CCOC(=O)N1CCC(N2CCCC(C(=O)c3ccc4cc(OC)ccc4c3)C2)CC1 (stereo not shown)	-74.3
COc1ccc(OC)c(C2Nc3ccccc3NC3=C2C(=O)CC(C)(C)C3)c1 (stereo not shown)	15.4
COc1ccc(-n2c(SCC(=O)Nc3ccc4c(c3)OCO4)nc3c(c2=O)SCC3)cc1	-10.9
CCN(CC)CCCN(Cc1cc2cc3c(cc2[nH]c1=O)OCO3)C(=S)NCc1ccco1	-38.2
CCSc1nc2ccccc2c(=O)n1CCc1ccc(OC)c(OC)c1	14.9
Nc1nnc(SCC(=O)NCCOc2ccccc2)s1	4.23

SMILES	hERG current change (%, negative = inhibition) at 10uM [%]
Cc1cc(C)nc(SCc2nnc(SCC(=O)NCc3ccco3)n2-c2ccccc2)n1	-14.5
COC(=O)c1cc(C(=O)OC)cc(N2C(=O)CC(NNC(=O)c3ccc(C)cc3)C2=O)c1 (stereo not shown)	-11.5
O=C(C1=C[C@H](c2ccccc2)C[C@H](OCc2ccc(CO)cc2)O1)N1CCN(Cc2ccccc2)CC1	-41.2
O=C(c1cc([N+](=O)[O-])ccc1Cl)N1CCN(c2ccc(F)cc2)CC1	-27.9
CSc1ccccc1NC(=O)COc1ccccc1C	6.39
CN(C)S(=O)(=O)c1ccc(C(=O)NCC2(N3CCOCC3)CCCCC2)cc1	-9.69
CN(C)CCSc1nc(-c2ccccc2)nc2c1COC(C)(C)C2	-69.1
O=C(Nc1ccccn1)c1ccc2c(c1)OCCO2	11.5
O=C(c1ccco1)N1CCN(c2ncccn2)CC1	-18.2
COc1ccccc1CNC(=O)CCC(=O)N1C[C@H]2C[C@@H](C1)c1cccc(=O)n1C2	-5.65
O=C(NCCCN1CCC(Cc2ccccc2)CC1)C1CC(=O)N(C2CCCCCC2)C1 (stereo not shown)	-66.8
CCOC(=O)N1CCC(NCCNC(=O)c2ccc(Cl)cc2)CC1	-57.8
Cc1ccc(S(=O)(=O)N2CCN(c3ccc(N4CCOCC4)nn3)CC2)cc1[N+](=O)[O-]	-4.74
CCOc1ccc2nc(COC(=O)c3cccs3)c(C(=O)c3ccccc3)[n+]([O-])c2c1	6.46
C[C@H](NS(=O)(=O)c1ccc2c(c1)OCCCO2)C(=O)N1CCN(c2ccc(F)cc2)CC1	-34.8
O=C(Nc1ccccc1)/C(=C\c1cccs1)NC(=O)c1ccccc1	9.9
CCOc1ccc(NC(=O)CN(C)C(=O)Cn2cnc3c2c(=O)n(C)c(=O)n3C)cc1OCC	5.62
COc1cccc(CNC(=O)CCC2CCCN(C(=O)c3cc(C)[nH]n3)C2)c1 (stereo not shown)	31.9
Cc1ccc(C(O)CN2C3=NCCCN3c3ccccc32)cc1.Cl (stereo not shown)	-67.4
O=C(Nc1cccc(C(F)(F)F)c1)Oc1ccc(Cl)c2cccnc12	9.96
